Screening results from PubChem.
An excerpt weighted towards active compounds, which were near 19% of everything screened.
Shiga toxin inh – Shiga toxin inhibition. Vero cells, Shiga toxin protein synthesis inhibition reporter. inhibition, % at 38.7 µM. 9.2% of 290,000 active. AID 2315; in the data active means inhibition mostly above about 28%, no sharp cut-off; inactive means mostly below about 43%; further: 0% is about no effect
Pf growth 96h – inhibits malaria parasite growth, 96 h; AID 504834; 6.9% of 320,000 active; Potency, µM (top dose mostly 28.7 µM), inactives show top-dose activity change, negative = inhibition, hits mostly inhibitors; P. falciparum luciferase reporter growth, 96 h; further: potency means the concentration at half of the fitted maximal effect; on the % scale 0 is the no-effect control and ±100 the full control effect
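Erythrocytes infected with luciferase-expressing P. falciparum were dispensed at 2% hematocrit and 0.05% parasitemia (final), then incubated with compounds 96 hours at 37 C in 5% CO2. Luminescence after detection reagent addition reported growth.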
Lassa entry inh – inhibitors of Lassa virus binding or cell entry; Potency, µM (doses to about 37.9 µM), without a hit: at the top dose activity change, negative = inhibition, actives largely listed as inhibitors; Lassa virus pseudotype entry inhibition, cell reporter; AID 540256; 1.2% of 300,000 active; calls by dose curve; tested in HEK293 cells; further: potency means the concentration at half of the fitted maximal effect; on the % scale 0 is the no-effect control and ±100 the full control effect; nearly all actives have a fitted effect of over 50% in size
Marburg entry inh – inhibitors of Marburg virus binding or cell entry. Potency, µM (series often up to 37.8 µM), for the others: top-dose activity change, negative = inhibition, most hits filed as inhibitors. AID 540276. Marburg virus pseudotyped entry inhibition, cell reporter. 1.8% of 300,000 active; calls by dose curve; tested in HEK293 cells; further: potency means the concentration at half of the fitted maximal effect; on the % scale 0 is the no-effect control and ±100 the full control effect
CHX counter – counter-screen for Shiga toxin inhibitors: cycloheximide protein synthesis inhibition | cell reporter, cycloheximide protein synthesis inhibition counterscreen | max response, % | 12% of 300,000 active | AID 2314; in the data active means max response mostly above about 13%, no sharp cut-off; inactive means mostly below about 14%; further: read at 38.3 µM for the half of the compounds with a filed dose; 0% is about no effect
Pf growth 48h – inhibits P. falciparum growth in the first generation, 48 h; 5.9% of 310,000 active; Potency, µM (highest dose often 28.7 µM), for inactives: at the highest dose activity change, negative = inhibition, usual class: inhibitors; P. falciparum luciferase growth in erythrocytes, 48 h; further: potency means the concentration at half of the fitted maximal effect; on the % scale 0 is the no-effect control and ±100 the full control effect
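Luciferase-expressing parasites in RBCs, 2% Hct / 0.1% parasitemia final; RPMI 1640 + 0.5% Albumax; 37 C, 5% CO2, one generation; luminescence read-out, lower signal = inhibition.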
Starred values were filed as active, the others as inactive; i = inactive; ? = inconclusive; · = no result shown; + = active, no number; [ ] = another dose, or the depositor's remark. Unless noted, the call rests on the fitted dose curve; in most records, active means well fitted inhibition curve with a large enough effect; inconclusive means small, poorly fitted or top-dose-only effect, or another doubt; inactive means no such curve, though single readings can be large or run the other way.

SMILES | Shiga toxin inh | Pf growth 96h | Lassa entry inh | Marburg entry inh | CHX counter | Pf growth 48h
COc1cc(C(O)P(=O)(OC2CCCCC2)c2ccc(N(C)C)cc2)cc(OC)c1OC (stereo not given) | -9.9 | 13.1µM* | 7.2% | 14.3% | -1.3 | ?
COc1cccc(NC(=O)CCN2C(=O)c3ccccc3S2(=O)=O)c1 | 32.7 | · | 15.4% | 25.6% | 14.5* | 0.0%
Clc1ccc(CSc2ccc(-c3ccccn3)nn2)cc1 | 17.1 | ? | ? | 6.1%[46.1 µM] | 9.3 | ?
CCOc1ccc(C(=O)N[C@H](C(=O)Nc2cccc(S(=O)(=O)N3CCCCC3)c2)C(C)C)cc1 | -8.1 | 10.4µM* | -1.5% | ? | -3.4 | ?
CCOc1ccccc1N(C)C(=O)C1CCN(S(=O)(=O)c2cccc3nonc23)CC1 | -11.9 | ? | -15.0% | ? | -3.5 | ·
CCN(CC)S(=O)(=O)c1ccc(N2CCOCC2)c(NC(=O)c2ccco2)c1 | · | · | -18.9%[46.1 µM] | 1.6%[46.1 µM] | · | ·
COc1ccccc1-c1cc(C(=O)NN)[nH]n1 | 17.4 | 2.1% | -12.9% | -26.0%[46.1 µM] | 11.4 | -22.6%
O=C1/C(=C/c2cccc(F)c2)Oc2cc(O)ccc21 | 40.0* | 31.9% | ? | ? | 21.9* | 23.6%
CCOc1ccc(NC(=S)NC(=O)C2CCCC2)cc1 | 69.3* | ? | · | · | 15.5* | -23.7%
CCOC(=O)Cn1cc(/C=C(\C#N)C(=O)N2CCOCC2)c2ccccc21 | 74.0* | 39.2% | 2.0% | 2.6% | 10.3* | 18.0%
O=C(c1ccc(F)cc1)N1CCN(c2cnn(-c3ccccc3)c(=O)c2Cl)CC1 | 2.7 | -35.4% | 3.2% | 1.3%[46.1 µM] | -3.8 | -26.2%
CCCC(=O)NC(=S)Nc1cccc(NC(=O)c2ccc(Cl)cc2Cl)c1 | 10.3 | 117.1% | -5.8% | ? | 1.4 | 18.8%
CCc1ccc2[nH]c(=O)c(CN(Cc3ccccc3OC)C(=O)Nc3ccccc3OC)cc2c1 | -9.9 | · | ? | ? | -1.4 | 11.7µM*
O=C(CSc1ccc(-c2ccccc2)nn1)c1ccccc1 | 60.1* | 67.8% | ? | 11.7% | 42.1* | 83.1%
C[C@]12CCC3C(CC[C@@H]4[C@H]5O[C@H]5CC[C@]34C)C1CC[C@@H]2O (stereo not given in full) | · | · | -9.4%[46.1 µM] | ? | · | ·
Cc1cccc(C)c1NC(=O)CN(C)CC(=O)Nc1sc2c(c1C(N)=O)CCC2 | · | -4.1% | -26.1% | ? | · | ?
COc1ccc(-c2cc3nc(-c4ccccc4)cc(C(F)(F)F)n3n2)cc1 | · | · | ? | -8.4%[46.1 µM] | · | ·
CC(C)C(OC(=O)c1ccc(Cl)nc1)C(=O)NC1CCCCC1 (stereo not given) | -2.9 | 3.4% | -10.1%[46.1 µM] | 7.9%[46.1 µM] | -4.8 | 8.4%
CCN(CC)CCNCc1cc(Cl)ccc1OCc1ccccc1F | 3.0 | -0.4% | · | ? | -1.5 | 5.86µM*
CCOC(=O)C1(CC2CCCCO2)CCN(Cc2c(C)cc(C)cc2-n2cccn2)CC1 (stereo not given) | 2.7 | 22.7% | -12.5%[46.1 µM] | ? | -2.5 | ?
CCN(CC)S(=O)(=O)c1ccc(N2CCOCC2)c(NC(=O)CC(C)(C)C)c1 | -13.1 | ? | · | · | 4.5 | ?
N#Cc1ccccc1OCC(=O)Nc1cccc(S(=O)(=O)N2CCCCCC2)c1 | · | ? | ? | ? | · | 13.1µM*
COc1ccccc1OCCC(=O)Nc1cccc(S(=O)(=O)N2CCCCC2)c1 | 12.1 | -24.2% | -5.9% | -15.6% | -3.2 | -3.8%
CS(=O)c1ccccc1COC(=O)Nc1ccc(Cl)cc1 (stereo not given) | 35.8 | ? | -4.8% | -4.0%[46.1 µM] | 15.8* | -4.8%
CCC(=O)Nc1cccc(NC(=S)NC(=O)c2ccc(Cl)cc2Cl)c1 | 23.4 | ? | ? | ? | 42.4* | 2.8%
SMILES | Shiga toxin inh | Pf growth 96h | Lassa entry inh | Marburg entry inh | CHX counter | Pf growth 48h
COc1ccc(/C=C/C(=O)Nc2ccc3nc4c(c(Nc5ccccc5OC)c3c2)CCCC4)cc1 | · | · | 22.1%[46.1 µM] | ? | · | ·
c1ccc(CSc2ccc(-c3ccccn3)nn2)cc1 | 109.8* | -14.7% | ? | ? | 52.0* | 296.8%
CC(C)CC(NS(=O)(=O)c1ccc2c(c1)oc(=O)n2C)C(=O)N1CC=C(c2ccccc2)CC1 (stereo not given) | -7.0 | 10.4µM* | · | 3.7% | 2.8 | ·
CCCN(CCO)C1CCN(CCc2ccccc2)CC1 | -4.0 | -29.1% | · | · | -1.4 | 10.9%
CC(C(=O)O)c1ccc(C(=O)c2cccs2)cc1 (stereo not given) | · | 43.2% | · | · | · | -8.8%
CC12CCC(C(N)=O)(C1Br)C2(C)C (stereo not given) | -6.2 | -7.8% | 14.8% | ? | -1.9 | 11.6%
Cc1ccc(NC(=O)CCN2C(=O)c3ccccc3S2(=O)=O)cc1C | · | 0.0% | -20.2% | 22.6% | · | -77.5%
COc1ccc(C(=O)N(Cc2ccco2)Cc2cc3cc(C)ccc3[nH]c2=O)cc1OC | · | · | ? | -32.5% | · | ·
C/C(=N\N1CCCCCC1)c1c(O)n(-c2ccc(C)cc2)c(=O)[nH]c1=O | + | 11.7µM* | ? | ? | 43.2* | ?
COc1ccc(-c2cn[nH]c2-c2ccc(O)cc2O)cc1 | -28.1 | ? | · | · | 1.4 | ?
CC(C)(C)c1ccc(SCC(N)=O)cc1 | 31.1 | -20.1% | 7.5% | -7.1% | 6.7 | -16.8%
CCOc1ccc(-c2cc(C(=O)NN)[nH]n2)cc1 | 43.5* | ? | -7.4% | -19.4% | 43.4* | 12.3%
Cc1ccccc1C(=O)NNC(=S)NC(=O)c1ccc(Cl)cc1Cl | -7.0 | -29.2% | -3.3% | ? | 0.9 | ·
N#C/C(=C\c1c(Oc2ccccc2F)nc2ccccn2c1=O)C(=O)NC1CCS(=O)(=O)C1 (stereo not given) | 2.5 | 9.28µM* | -6.1%[46.1 µM] | -18.6%[46.1 µM] | -1.4 | ?
O=C(NCc1cccnc1)c1ccc(COc2ccccc2Br)cc1 | 45.1 | 8.5% | ? | ? | 16.1 | -17.5%[5.75 µM]
O=C(Nc1ccccc1)C1=C[C@@H](c2ccccc2)C[C@@H](OCc2ccc(CO)cc2)O1 | 81.0* | 4.2% | · | · | 56.9* | 32.3%
CCC(Sc1nc2ncccc2[nH]1)C(=O)NCCc1ccccc1 (stereo not given) | 5.9 | -3.2% | · | · | -1.9 | 30.1%
COc1ccc(OCc2cc(C(=O)NC(C)Cn3cncn3)no2)c(Cl)c1 (stereo not given) | 62.3* | 0.9% | -36.1% | ? | 39.5* | 15.0%
CCOC(=O)c1sc(=S)n(-c2ccccc2OC)c1N | -7.6 | 6.57µM* | -1.7% | -4.0% | 0.5 | -14.2%
Cc1cc([N+](=O)[O-])nn1CC(=O)N/N=C/c1ccccc1O | 57.5* | ? | · | · | 23.8* | ?
Cc1ccc2[nH]c3c(=S)nc[nH]c3c2c1 | -2.4 | 8.1% | -0.4% | ? | 7.9 | ?
O=C(NCCCCN1CCN(c2cccc(Cl)c2Cl)CC1)c1ccc2c(c1)Cc1ccccc1-2 | -0.6 | · | · | · | 11.7 | ·
CCc1ccc(CN(C)C(=O)c2cc(S(=O)(=O)N3CCOCC3)ccc2N2CCCC2)cc1 | · | ? | ? | -45.7% | · | 11.7µM*
c1ccc(CNC2=NCCCC2)cc1 | -2.3 | -11.0% | 13.4% | 1.8%[46.1 µM] | -2.6 | 18.0%
CCC(C)(C)C1CCC(=NNC(=S)Nc2ccccc2)CC1 (stereo not given) | 5.5 | 3.9% | ? | 7.9% | 2.8 | ?
C=CCN1CCc2cccc3c2C1Cc1ccc(O)c(O)c1-3 (stereo not given) | · | · | · | 11.2µM* | · | ·
Oc1ccc2c(c1)oc1cc(O)ccc12 | 63.3* | -24.5% | ? | -22.8% | 45.5* | 59.9%
COc1ccc(N=c2oc3ccccc3cc2C(=O)Nc2ccccn2)cc1OC | 97.5* | ? | · | · | 52.1* | 70.1%
